# The panel holds about 79,000 compounds, 15% with a hit somewhere; the sample as a whole holds those more often. A number with no mark means an inactive call. Activity calls are given as the source filed them. No stated cut-off is given here; in the data, active means growth inhibition above about 70%; inactive means the rest.
# Experiments:
# [1] = NCI Yeast Anticancer Drug Screen. Data for the rad50 strain (AID 155);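 further: 0% = growth of vehicle-only cultures of the same strain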; settings: S. cerevisiae rad50 strain growth inhibition, active compounds read high
# How it was run: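 Growth of the mutant yeast was measured after compound exposure and referenced to vehicle-treated cultures.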
# [2] = NCI Yeast Anticancer Drug Screen. Data for the mec2-1 strain (AID 157); settings: S. cerevisiae mec2-1 strain, active compounds read high
# How it was run: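 Strain: mec2-1 (DNA repair/cell cycle alteration). Compound exposure, then growth measured; inhibition expressed relative to vehicle.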
# [3] = NCI Yeast Anticancer Drug Screen. Data for the sgs1 mgt1 strain (AID 161);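 further: 0% = growth of cultures given vehicle only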; settings: S. cerevisiae sgs1 mgt1 strain, active compounds read high
# How it was run: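 Test agents were incubated with a DNA-repair-mutant yeast strain. Growth was then read and compared against vehicle-treated controls.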
# [4] = NCI Yeast Anticancer Drug Screen. Data for the cln2 rad14 strain (AID 165);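 further: 0% = growth equal to vehicle treated cultures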; settings: S. cerevisiae cln2 rad14 strain, active compounds read high
# How it was run: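 Compounds are applied to the cln2 rad14 yeast strain, and growth is then compared with that of vehicle-treated cultures to give inhibition.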
# [5] = NCI Yeast Anticancer Drug Screen. Data for the bub3 strain (AID 167); settings: S. cerevisiae bub3 mutant strain, active compounds read high
# How it was run: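 Whole-cell yeast assay. The mutant strain was incubated with compounds, and growth inhibition was determined by comparison with vehicle-treated cells.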
# [6] = NCI Yeast Anticancer Drug Screen. Data for the mlh1 rad18 strain (AID 175); settings: S. cerevisiae mlh1 rad18 strain growth inhibition, active compounds read high
# How it was run: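 Read-out is yeast growth inhibition, calculated against vehicle-only controls. The compound was applied to a strain engineered with DNA damage repair alterations.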
# [7] = at 5.0 µM (retest, dose inferred, filed as 0.5)
# [8] = at 50.0 µM (retest, dose inferred, filed as 5.0)
Structure (SMILES),"growth inhibition [1, 7]","growth inhibition [1, 8]",growth inhibition ([1]; at 50.0 µM),"growth inhibition [2, 7]","growth inhibition [2, 8]",growth inhibition ([2]; at 50.0 µM),"growth inhibition [3, 7]","growth inhibition [3, 8]",growth inhibition ([3]; at 50.0 µM),"growth inhibition [4, 7]","growth inhibition [4, 8]",growth inhibition ([4]; at 50.0 µM),"growth inhibition [5, 7]","growth inhibition [5, 8]",growth inhibition ([5]; at 50.0 µM),"growth inhibition [6, 7]","growth inhibition [6, 8]",growth inhibition ([6]; at 50.0 µM)
Cc1c(C)c(O)c2c(c1O)C(=O)C=C(Cl)C2=O,99% (active),94% (active),88.3% (active),100% (active),96% (active),90.2% (active),100% (active),97% (active),88.3% (active),45%,96% (active),90.7% (active),99% (active),97% (active),87.7% (active),99% (active),96% (active),88.6% (active)
O=C1c2ccccc2-c2nnc3c(c21)Cc1ccccc1C3,-4%,38%,50.9%,-21%,16%,43%,-7%,1%,17.1%,-8%,27%,40.5%,9%,26%,67.5%,-6%,37%,71% (active)
CSC(=S)NN=C(c1ccccc1)c1ccccc1,9%,97% (active),55.6%,13%,99% (active),39.4%,18%,99% (active),69.8%,7%,91% (active),53.9%,0%,98% (active),86.2% (active),16%,99% (active),81.8% (active)
Nc1ncnc2nn(C3OC(CO)C(O)C3O)nc12 (configuration not stated),15%,20%,29.1%,2%,6%,-26.2%,-7%,6%,-22.1%,-29%,-18%,33.1%,0%,1%,-70.4%,4%,0%,-4.75%
Cc1ccnc2[nH]c3ccccc3c(=O)c12,29%,98% (active),81.5% (active),38%,98% (active),69.5%,18%,96% (active),65.5%,30%,96% (active),21.4%,15%,96% (active),65.2%,36%,99% (active),77.7% (active)
CN(C)c1nc(=NCc2ccco2)ss1,12%,51%,1.8%,17%,53%,2.3%,25%,80% (active),17.9%,13%,32%,5.2%,32%,76% (active),-53%,29%,74% (active),9.8%
OC(C1CCCCN1)C1CC(c2ccccc2)Nc2c(Cl)cc(Cl)cc21 (configuration not stated),9%,99% (active),99.4% (active),-2%,99% (active),99.5% (active),-1%,99% (active),99.4% (active),-4%,99% (active),99% (active),1%,99% (active),49.5%,6%,99% (active),99.4% (active)
NNC(=O)c1ccccc1SSc1ccccc1C(=O)NN,82% (active),99% (active),99.3% (active),81% (active),99% (active),99.7% (active),74% (active),99% (active),99.7% (active),51%,99% (active),98.7% (active),98% (active),99% (active),99.1% (active),71% (active),99% (active),99.4% (active)
CCOC(=O)/C(C)=N/Nc1cc(Cl)ccc1O,0%,55%,95.5% (active),4%,32%,94% (active),4%,42%,58%,-62%,51%,70.8% (active),-6%,-15%,34.5%,7%,63%,88.8% (active)
[O-][n+]1onc2ncccc21,34%,98% (active),99.1% (active),38%,99% (active),99.5% (active),54%,99% (active),99.2% (active),33%,99% (active),99.2% (active),66%,98% (active),99.2% (active),63%,99% (active),99.3% (active)
Nc1ccc(/C=C2/c3ccccc3-c3nc4ccccc4cc32)cc1,3%,87% (active),78.9% (active),0%,63%,15.6%,-4%,77% (active),59.9%,-4%,33%,5%,-1%,57%,6.8%,1%,85% (active),52.1%
Cn1ncc2c(Nc3ccccc3)nc(Nc3ccccc3)nc21,-1%,7%,54.1%,-5%,-33%,54.1%,-1%,8%,56.5%,5%,0%,44.5%,-1%,-17%,72.5% (active),5%,15%,80.4% (active)
NC(=O)C1CCCN1C(=O)C1CCCN(Cc2ccc(CN3CCCC(C(=O)N4CCCC4C(N)=O)C3)cc2)C1 (configuration not stated),-1%,-5%,91.5% (active),8%,1%,74.2% (active),-10%,-11%,74.4% (active),-13%,11%,74.7% (active),16%,13%,78.8% (active),-10%,-12%,78.3% (active)
CSC(SC)(C(=O)O)c1cc(C)no1,-7%,-23%,19.4%,-17%,-2%,16.6%,-17%,-15%,2.55%,-7%,10%,45.2%,14%,7%,5.2%,-2%,-21%,1.2%
c1ccc2c(c1)Cc1c-2nc2ccccc2c1N1CCOCC1,87% (active),98% (active),97% (active),17%,99% (active),91% (active),6%,98% (active),82.3% (active),18%,98% (active),34.9%,54%,98% (active),67.5%,25%,98% (active),89.7% (active)
COC(=O)CNC(=O)C(F)(F)F,-160%,-152%,81.8% (active),-47%,-49%,68.1%,-61%,-58%,71.7% (active),-61%,-66%,75.6% (active),-65%,-73%,59.1%,-141%,-111%,80.5% (active)
Cc1cc(Cl)c(O)c(C(=O)C(=O)C(O)c2ccc3c(c2)OCO3)c1 (configuration not stated),98% (active),99% (active),87.9% (active),96% (active),99% (active),90% (active),37%,99% (active),82.1% (active),58%,99% (active),87.9% (active),64%,94% (active),87.9% (active),38%,99% (active),84.1% (active)
CC(Cc1ccccc1)N1C(=O)C=CC1=O (configuration not stated),45%,98% (active),91.8% (active),92% (active),99% (active),93.5% (active),20%,50%,93.8% (active),77% (active),98% (active),91.5% (active),76% (active),99% (active),92.2% (active),47%,98% (active),91.8% (active)
CCCOC(=O)CSC#N,39%,97% (active),97.9% (active),33%,98% (active),98% (active),56%,98% (active),98.2% (active),28%,95% (active),97.8% (active),33%,98% (active),97.8% (active),41%,98% (active),98% (active)

# Reference: PubChem BioAssay (NCI)
